HT1080-NT tox – kills 2HG-producing HT-1080-NT fibrosarcoma cells | hit rate 1.6% among 360,000 | AID 686970 | HT-1080-NT fibrosarcoma viability, CellTiter-Glo ATP luminescence, 48 h | Potency, µM (titrated, usually from 46.1 µM), without a hit: at the top dose activity, negative = less viability, usual class: cytotoxic;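 also: NT is the 2HG producing partner of a matched IDH1 knockdown line; potency is read from the fitted curve at half-maximal effect; 0% = DMSO-treated cells and -100% = media-only wells without cells; nearly all actives have a fitted effect of over 55% in size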
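Luminescent CellTiter-Glo readout after 48 hours of compound exposure at 37 degrees C defined viability of HT-1080-NT cells. Activity was normalized to DMSO wells and cell-free media wells; concentration-response curves were fitted and assigned curve classes.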
ALOX12 inh – inhibitors of human 12S-lipoxygenase ALOX12; P18054; purified 12hLO, xylenol orange hydroperoxide absorbance; Potency, µM (top dose mostly 108 µM), inactives show top-dose activity change, negative = inhibition, usual class: inhibitors; hit rate 1.1% among 580,000; AID 1671190; also: potency is read from the fitted curve at half-maximal effect
Target sequence (P18054 whole entry, looked up): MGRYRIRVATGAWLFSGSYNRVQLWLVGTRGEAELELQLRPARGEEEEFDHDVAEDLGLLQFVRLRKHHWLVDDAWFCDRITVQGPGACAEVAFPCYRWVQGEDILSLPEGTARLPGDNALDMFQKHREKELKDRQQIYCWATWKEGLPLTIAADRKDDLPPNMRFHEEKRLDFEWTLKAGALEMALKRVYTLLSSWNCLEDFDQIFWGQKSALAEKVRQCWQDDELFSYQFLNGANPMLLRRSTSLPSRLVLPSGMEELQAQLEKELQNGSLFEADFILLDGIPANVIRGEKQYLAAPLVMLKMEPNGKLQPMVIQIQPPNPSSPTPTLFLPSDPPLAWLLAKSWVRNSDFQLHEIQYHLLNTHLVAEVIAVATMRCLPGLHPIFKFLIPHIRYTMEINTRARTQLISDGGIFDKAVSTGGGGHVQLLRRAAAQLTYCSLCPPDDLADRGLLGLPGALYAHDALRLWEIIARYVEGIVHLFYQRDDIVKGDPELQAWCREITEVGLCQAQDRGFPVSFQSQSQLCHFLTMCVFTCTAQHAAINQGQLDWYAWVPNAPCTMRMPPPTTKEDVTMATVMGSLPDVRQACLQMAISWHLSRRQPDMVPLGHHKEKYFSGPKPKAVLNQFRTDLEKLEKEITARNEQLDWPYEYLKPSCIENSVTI
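Purified human 12hLO at 150 nM in 25 mM Hepes, 0.01% Triton X-100, pH 7.0, preincubated 15 min at room temperature with compound. Reaction started with 40 uM arachidonic acid, 30 min at room temperature. Hydroperoxide measured by Fe-xylenol orange, 573/405 nm absorbance ratio.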
IL1B secr inh – blocks inflammasome-driven IL-1 beta release; hit rate 4.7% among 360,000; activity change, % at 57.5 µM; THP-1 LPS/ATP IL-1B secretion, AlphaLISA, 16 h; active compounds read low; in the data active = activity change below about -50%; inconclusive = mostly about -30% to -49%
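THP-1 cells pretreated 1 hr with compounds (up to 57.5 uM final), then stimulated with LPS (250 ng/mL final) plus ATP (1.25 mM final); secreted IL-1B measured by AlphaLISA after 16 hr, decreased signal indicating inhibition.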
DT40 TDP1 CPT – DT40-hTDP1 cell growth loss with CPT; chicken DT40 Tdp1-/-;hTDP1 cells + 20 nM CPT, ATP luminescence, 48 h; Potency, µM (doses to about 46.2 µM), for the others: at the highest dose activity change, negative = growth inhibition, usual class: inhibitors; hit rate 12% among 420,000; also: potency is read from the fitted curve at half-maximal effect; nearly all actives have a fitted effect of over 55% in size
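Cell growth measured by CellTiter-Glo luminescence after a minimum 48 h, 37 C compound exposure with 20 nM CPT in Tdp1-knockout DT40 cells stably expressing hTDP1, seeded 400/well; qHTS titration format.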
DT40 TDP1 no CPT – qHTS for Inhibitors of human tyrosyl-DNA phosphodiesterase 1 (TDP1): qHTS in cells in absence of CPT. DT40 Tdp1-/- hTDP1 cells, no CPT, ATP luminescence, 48 h. Potency, µM (highest dose often 46.2 µM), inactives show at the top dose activity change, negative = growth inhibition, usual class: inhibitors. AID 686978, 2013. hit rate 15% among 420,000; also: potency is read from the fitted curve at half-maximal effect; nearly all actives have a fitted effect of over 55% in size
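No-CPT arm: Tdp1-/-;hTDP1 DT40 cells (400/well) plus compounds, incubated ≥48 hr at 37 °C. Readout CellTiter-Glo luminescence.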
HT1080 IDH1KD tx – toxicity to HT-1080 IDH1 knockdown cells (counter line); HT-1080 IDH1 knockdown viability, ATP luminescence, 48 h; Potency, µM (top dose mostly 46.1 µM), for inactives: at the top dose activity, negative = toxicity, hits mostly cytotoxic; hit rate 2% among 360,000; AID 686971;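 also: potency is read from the fitted curve at half-maximal effect; 0% = DMSO wells and -100% = cell-free medium wells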
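% activity derives from luminescence (CellTiter-Glo), normalised to DMSO and no-cell wells. HT-1080-IDH1KD cells, 750/well, had 48 h compound exposure at 37 °C.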
The depositor's hits bear a star; ? = inconclusive; / = no result shown; [ ] = another dose, or the depositor's remark. Shown is part of a subset that was picked to be rich in hits. Unless noted, calls follow the shape of the dose curve; as a rule, active = well fitted curve in the direction sought with a large enough effect; inconclusive = small, poorly fitted or top-dose-only effect, or another doubt; inactive = no such curve, though single readings can be large; an effect the other way counts as inactive or inconclusive. Unless noted, % is scaled to controls: 0 for no effect and ±100 for the full control effect.

SMILES	HT1080-NT tox	ALOX12 inh	IL1B secr inh	DT40 TDP1 CPT	DT40 TDP1 no CPT	HT1080 IDH1KD tx
Cc1noc(C)c1COC(=O)/C=C/c1ccc(Cl)cc1	8%	-5%	7	?	16µM*	0%
COc1ccc2c(c1)C(=O)C(=O)N2CCS(=O)(=O)c1ccccc1	-7%	-10%	-9	7.3µM*	2.3µM*	7%
CCC(=O)Oc1cc(C(C)(C)C)cc2cc(-c3nc(-c4ccc(OC)cc4OC)no3)c(=O)oc12	/	0%	/	?	16µM*	/
CC(=O)NC1C(=O)N(CCOc2ccccc2)c2ccc(C)cc21 (stereo not given)	/	5%	/	/	/	/
CC(=O)Nc1cccc(C(C)NC(=O)Nc2cc(Cl)ccc2Cl)c1 (stereo not given)	/	-28%	/	/	/	/
COC(=O)c1c(-c2ccc(Cl)cc2)noc1N1CCN(c2cc(C)ccc2C)CC1	/	-10%	/	15µM*	21µM*	/
O=C(Cn1nnc(-c2cc(F)ccc2Br)n1)N1CCOCC1	/	-5%	/	/	/	/
Cc1ccccc1C(=O)Nc1cccc(N)c1	2%	1%	-15	2%	1%	4%
COc1ccc(-c2nc3c(c(=O)[nH]c(=O)n3Cc3ccccc3)n2C)cc1	-6%	363%	-1	-4%	-7%	-3%
CCC1Nc2ncnc(N3CCN(c4ccccc4)CC3)c2N(Cc2ccc(OC)cc2)C1=O (stereo not given)	?	?	-15	?	?	-8%
Cc1cccc(NC(=O)COc2ccc(-c3nn(C)c(=O)c4ccccc34)cc2)c1	0%	-28%	-52*	12µM*	16µM*	-21%
CCCCCCn1c(=O)n2n(c1=O)[C@@H]1CN(S(=O)(=O)c3ccc(C)cc3)C[C@]1(O)[C@@H](OC(=O)NCc1ccc(OC)c(OC)c1)C2	-23%	-6%	?	?	?	4%
OCC1(Cc2ccccc2C(F)(F)F)CCN(Cc2ccc3c(c2)CCO3)CC1	-6%	21%	0	-2%	6%	-3%
CCc1nnsc1C(=O)NCC1(c2ccc(F)cc2)CCOCC1	/	6%	/	/	/	/
O=C(CCl)Nc1ccccc1Sc1ccc(Cl)cc1	?	-23%	-100*	21µM*	?	?
O=C(NCC1(N2CCOCC2)CCCC1)c1coc(COc2cccc(F)c2)n1	/	36%	/	/	/	/
C=C(c1nc2ccccc2s1)C1Cc2cccc3c2N(CCC3)C1 (stereo not given)	/	/	/	0.089µM*	0.089µM*	/
COc1ccc(Cl)cc1NC(=O)CN1CCC(NC(=O)C2CC2)CC1	-3%	0%	20	23µM*	?	-13%
NC(=O)CCCn1c(C(=O)c2cc(Cl)c(N)c(Cl)c2)c2ccc(C(F)(F)F)cc2[n+]1[O-]	0%	?	-16	?	18µM*	0%
CCCCNC(=O)C1CCN(Cc2ccc(OCc3ccccc3)cc2)CC1	?	?	-8	?	?	?
O=C1CC(CC(=O)N2CC3CCCC2C3)(c2cccc(F)c2)C(=O)N1Cc1cccnc1 (stereo not given)	/	0%	/	?	18µM*	/
COc1ccc(OC)c(NC(=O)N2CCCc3ccccc32)c1	13%	-6%	-20	?	?	6%
Cc1[nH]c2ccccc2c1C(=O)COc1cccc2ccccc12	/	40%	/	/	/	/
Cc1ccc(N=c2oc3cc(O)ccc3cc2C(N)=O)cc1	?	-5%	?	8.2µM*	7.3µM*	?
CCOC(=O)C1(CCCc2ccccc2)CCN(S(=O)(=O)N(C)C)CC1	-26%	3%	?	?	?	-18%
SMILES	HT1080-NT tox	ALOX12 inh	IL1B secr inh	DT40 TDP1 CPT	DT40 TDP1 no CPT	HT1080 IDH1KD tx
CCn1ncc(NC(=O)Cn2ncc3cc(-c4ccc(C)cc4F)ccc32)n1	/	1%	/	/	/	/
CC(C)n1nccc1N(Cc1ccc(Br)cc1)S(=O)(=O)c1ccccc1	?	-11%	?	23µM*	?	?
O=C(NC(=S)NCc1ccc(-c2nc3ccccc3s2)cc1)c1ccco1	?	11µM*	0	?	?	?
NC(CCc1ccccc1)c1csc(Nc2ccc(C(=O)NCCCO)cn2)n1 (stereo not given)	?	5%	-20	-29%	-22%	-1%
COc1ccc(C(=O)N(Cc2nc(-c3ccc(C)cc3)no2)C(C)C)cc1OC	-4%	?	11	-89%	?	-5%
CCOc1ccc(Nc2cc(C)nc3ccc(C)cc23)cc1	29µM*	-8%	-88*	23µM*	?	?
O=C(N/N=C/c1sc(N2CCOCC2)nc1-c1ccccc1)c1ccc(O)cc1	-19%	2%	-20	?	?	-26%
O=C(O)CCC(=O)N1CC=C(c2ccccc2)CC1	6%	13%	21	-28%	-3%	0%[9.24 µM]
Cc1cc(Br)ccc1NC(=O)c1c(C)oc2ncnc(N3CCCCC3)c12	/	?	/	16µM*	16µM*	/
CCOc1ccc(-c2nc(SCC(=O)c3ccccc3)n[nH]2)cc1	/	?	/	-20%	-27%	/
Cn1nc(C2CCN(C(=O)c3ccc(F)cc3)CC2)[nH]c1=O	/	17%[176 µM]	/	/	/	/
CCOC(=O)c1ccc(Nc2ccc(-c3ccc(OC)c(OC)c3)nn2)cc1	-27%	-29%	15	?	4.6µM*	?
Nc1ccccc1Nc1cc(-c2ccccc2)nn1-c1cccc(Cl)c1	?	-11%	-52*	-15%	?	?
COc1ccc(OC)c(S(=O)(=O)N2C[C@@H](Oc3ccccc3)C[C@H]2C(=O)NC2CC2)c1	/	-5%	/	/	/	/
COc1ccccc1NC(=O)Cc1nn(C)c(=O)c2ccccc12	4%	?	3	16µM*	8.2µM*	-6%
N#CCCN(C(=O)COC(=O)c1ccccc1Sc1ccc(C(F)(F)F)cc1[N+](=O)[O-])c1ccccc1F	/	-1%	/	/	/	/
CC(=O)NC(c1cccc(F)c1)c1nc(-c2cccc(C(C)C)c2)cs1 (stereo not given)	-23%	-24%	-19	26µM*	21µM*	-20%
CCOc1ccc2nc(N(Cc3cccnc3)C(=O)C3CCCCC3)sc2c1	/	-3%	/	?	-24%	/
CCCCNC(=O)C(NC(=O)c1ccc(=O)[nH]c1)C(=O)c1ccccc1 (stereo not given)	21%	0%	6	9%	10%	22%
O=[N+]([O-])c1c(C(Cl)Cl)nn(-c2ccccc2)c1N1CCCC1	-4%	-2%	-25	21µM*	?	?

Bioassay records as filed in PubChem.
